We go through two compounds from PubChem BioAssay (EPA / NIEHS).

The target of experiment [1] is Type-1 angiotensin II receptor (Homo sapiens) (UniProt P30556). Nature of the experiment: NVS_GPCR_hAT1: NovaScreen (NVS) G Protein-Coupled Receptor Assay for human Angiotensin II receptor type 1 (AT1) (AID 2283263). An outline of the steps:
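Membranes from KAN-TS cells; radioligand competitive displacement, 3 h, filtration and scintillation counting. Single-point duplicate screen at 25 uM, then concentration-response up to 50 uM for hits; loss of signal fitted versus DMSO.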

Experiment [2] has as its target human Endothelin Receptor Type B (ETB), EDNRB (gene 1910) (UniProt P24530). Nature of the experiment: NVS_GPCR_hETB: NovaScreen (NVS) G Protein-Coupled Receptor Assay for human Endothelin Receptor Type B (ETB) (AID 2283267). An outline of the steps:
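Human astrocytoma cell membranes; radioligand competitive binding read by filter scintillation counting 4 hours after dosing. Single-concentration duplicate screen at 25 uM, then singleton concentration-response up to 50 uM; loss of signal versus DMSO.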

For experiment [3], the target named is human Endothelin Receptor Type A (ETA), EDNRA (gene 1909) (UniProt P25101). Nature of the experiment: NVS_GPCR_hETA: NovaScreen (NVS) G Protein-Coupled Receptor Assay for human Endothelin Receptor Type A (ETA) (AID 2283265). An outline of the steps:
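Cell-free radioligand displacement using SH-SY5Y-derived protein, 3 h incubation, filter-based scintillation counting. Primary screen in duplicate at 25 uM; actives then run in concentration-response up to 50 uM; loss of binding fitted versus DMSO.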

Molecules are shown by their SMILES. Inconclusive results are not listed. Active and inactive are the calls of the source. The calls were made as follows: active = hit-call score of the fitted dose curve at least 0.9, where 1 is the maximum; inconclusive = response in the unintended direction; inactive = score below 0.9.

human Endothelin Receptor Type B (ETB), EDNRB (gene 1910), sequence (P24530 whole entry, looked up): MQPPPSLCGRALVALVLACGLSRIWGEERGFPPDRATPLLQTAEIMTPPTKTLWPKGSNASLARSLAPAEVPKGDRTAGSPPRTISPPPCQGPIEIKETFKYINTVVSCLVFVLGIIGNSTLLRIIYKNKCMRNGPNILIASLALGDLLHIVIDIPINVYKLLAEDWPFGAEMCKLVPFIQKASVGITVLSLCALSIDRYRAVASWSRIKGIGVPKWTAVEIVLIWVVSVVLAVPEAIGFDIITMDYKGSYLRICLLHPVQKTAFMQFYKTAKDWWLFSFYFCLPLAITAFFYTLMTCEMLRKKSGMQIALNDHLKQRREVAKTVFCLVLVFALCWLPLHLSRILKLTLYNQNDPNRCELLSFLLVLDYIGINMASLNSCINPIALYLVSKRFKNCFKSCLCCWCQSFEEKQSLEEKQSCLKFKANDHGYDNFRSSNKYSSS
Type-1 angiotensin II receptor (Homo sapiens), sequence (P30556 whole entry, looked up): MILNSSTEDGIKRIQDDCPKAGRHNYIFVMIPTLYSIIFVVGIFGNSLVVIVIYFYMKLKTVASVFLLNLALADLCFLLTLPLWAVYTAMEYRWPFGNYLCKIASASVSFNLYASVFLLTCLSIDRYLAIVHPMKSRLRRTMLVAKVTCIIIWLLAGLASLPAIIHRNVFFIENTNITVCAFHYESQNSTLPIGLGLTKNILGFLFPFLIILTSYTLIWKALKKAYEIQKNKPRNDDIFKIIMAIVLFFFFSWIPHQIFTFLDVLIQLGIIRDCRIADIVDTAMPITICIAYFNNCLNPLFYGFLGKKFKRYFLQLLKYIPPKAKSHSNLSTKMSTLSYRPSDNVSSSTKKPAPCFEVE
human Endothelin Receptor Type A (ETA), EDNRA (gene 1909), sequence (P25101 whole entry, looked up): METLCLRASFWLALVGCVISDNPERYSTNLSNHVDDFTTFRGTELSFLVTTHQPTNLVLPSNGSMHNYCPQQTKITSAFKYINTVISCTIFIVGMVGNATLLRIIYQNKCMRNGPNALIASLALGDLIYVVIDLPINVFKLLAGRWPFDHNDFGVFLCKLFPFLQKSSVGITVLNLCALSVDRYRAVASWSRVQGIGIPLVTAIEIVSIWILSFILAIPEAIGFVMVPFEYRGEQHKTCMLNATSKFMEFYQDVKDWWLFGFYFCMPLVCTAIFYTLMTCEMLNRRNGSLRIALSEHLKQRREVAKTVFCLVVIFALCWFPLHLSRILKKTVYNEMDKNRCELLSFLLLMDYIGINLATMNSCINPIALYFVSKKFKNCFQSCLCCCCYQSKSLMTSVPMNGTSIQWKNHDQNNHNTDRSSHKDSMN

Take `Oc1ccc(C(c2ccc(O)cc2)(C(F)(F)F)C(F)(F)F)cc1`: the call in experiment [1] and in experiment [2] was inactive.

The term AC50 denotes the concentration at which the activity in the assay is half-maximal. For `CCCCCCCCCC[N+](C)(C)CCCCCCCCCC`, the figures for the AC50 in experiment [3] and in experiment [2] were 6.49 µM (active) and 16.4 µM (active), respectively.
